Source: PubChem BioAssay
Pf growth 48h: Primary qHTS for delayed death inhibitors of the malarial parasite plastid, 48 hour incubation; P. falciparum luciferase growth in erythrocytes, 48 h; AID 504832, 2011; 310,000 compounds, 5.9% hits; Potency, µM (titrated, usually from 28.7 µM), actives largely listed as inhibitors
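Erythrocytes infected with P. falciparum carrying an integrated firefly luciferase reporter (2% hematocrit, 0.1% parasitemia final) were exposed to compounds in RPMI 1640 with 0.5% Albumax at 37 C, 5% CO2. Growth inhibition was scored as reduced luminescence.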
Pf growth 96h: Primary qHTS for delayed death inhibitors of the malarial parasite plastid, 96 hour incubation; 320,000 compounds, 6.9% hits; AID 504834, 2011; P. falciparum luciferase reporter growth, 96 h; Potency, µM (series often up to 28.7 µM), hits mostly inhibitors
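Compounds incubated with erythrocytes infected by luciferase-expressing P. falciparum (2% hematocrit, 0.05% parasitemia final) for 96 hours, 37 C in 5% CO2. Growth inhibition scored as decreased luciferase luminescence.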
Marburg entry inh: qHTS for inhibitors of binding or entry into cells for Marburg Virus; Potency, µM (highest dose often 37.8 µM), usual class: inhibitors; AID 540276, 2011; 300,000 compounds, 1.8% hits; Marburg virus pseudotyped entry inhibition, cell reporter; calls by dose curve; tested in HEK293 cells
LASV entry inh: qHTS for Inhibitors of binding or entry into cells for Lassa Virus. Lassa virus pseudotype entry inhibition, cell reporter. Potency, µM (top dose mostly 37.9 µM), actives largely listed as inhibitors. 300,000 compounds, 1.2% hits; calls by dose curve; tested in HEK293 cells; note: nearly all actives have a fitted effect of over 50% in size
HCMV antiviral: qHTS Assay for inhibitors of the human cytomegalovirus (HCMV); HFF cells, HCMV-luciferase reporter, 72 h; hits give low values; AID 1259415, 2018; 410,000 compounds, 4.5% hits; activity change, negative = inhibition, % at 57.5 µM; in the data active = activity change below about -60%; inconclusive = no clear call, values can overlap the other calls; inactive = above about -39%
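Cell-based, HFFs, 1000 cells/well, 16 h 37C; cpds in DMSO + HCMV-luc, MOI 1 PFU/cell; 72 h 37C; OneGlo luminescence after 5 min RT; norm. to buffer vs Salinomycin 10uM.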
HCV inhibitor: qHTS Assay for Inhibitors of Hepatitis C Virus (HCV); Potency, µM (titrated, usually from 41.8 µM), hits mostly inhibitors; Huh7.5.1 HCVcc-Cre infection, luciferase reporter, 44 h; 340,000 compounds, 3.4% hits
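Whole-lifecycle infectious HCVcc-Cre system; cells 1,000/well, compound then virus (~0.5 moi) added 4 h after plating, 44 h culture. Luciferase read 15 sec following 15 min substrate incubation, room temp.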
Numbers stand for hits; . = inactive; ? = inconclusive; / = no result given; [ ] = another dose, or the depositor's remark. Only some compounds are listed: those with a hit (about 14% of all), similar ones and a draw of the others. Unless noted, calls come from the whole dose curve; as a rule, active = well fitted inhibition curve with a large enough effect; inconclusive = small, poorly fitted or top-dose-only effect, or another doubt; inactive = no such curve, though single readings can be large or run the other way.

SMILES	Pf growth 48h	Pf growth 96h	Marburg entry inh	LASV entry inh	HCMV antiviral	HCV inhibitor
Cc1ccc(C(=O)Nc2nnc(SCC(=O)N3CCCc4ccccc43)s2)cc1	?	.	?	3.5µM	.	.
CCOC(=O)C1CCCN(c2c(NCCN3CCCCC3C)c(=O)c2=O)C1 (stereo not drawn)	.	4.7µM	/	/	.	.
CCCc1nc2ccccc2c(=O)n1/N=C/c1ccc(O)cc1	12µM	?	?	?	.	?
Cc1cccc(C(=O)OCC(=O)NC(=O)NC2CCCCC2)c1	/	/	/	/	.	/
COC(=O)c1c(C)oc2ccc(N(C(=O)Oc3ccccc3)S(=O)(=O)c3ccc(C(C)(C)C)cc3)cc12	/	/	/	?	.	/
COC(=O)CSc1n[nH]c(-c2ccncc2)n1	.	.	?	.	.	.
COc1ccc(C2CC(=O)c3c(C)nc(N4CCN(Cc5ccccc5)CC4)nc3C2)cc1OC (stereo not drawn)	8.3µM	10µM	18µM	8.2µM	-98	3.5µM
Cc1c(/C(O)=C2/C(=O)C(=O)N(Cc3cccnc3)C2c2cccs2)cnn1-c1ccccc1 (stereo not drawn)	.	/	.	.	.	.
COc1cc(OC)c(NC(=O)C(C)n2nc(-c3ccc(C)cc3)c3c(c2=O)CCCC3)cc1Cl (stereo not drawn)	/	/	?	?	.	/
Nc1nc(COC(=O)c2ccc3c(c2)OCCO3)nc(Nc2ccccc2)n1	.	.	.	.	.	11µM
COc1ccc(Cl)cc1NC(=O)c1nn(C)c2c1CS(=O)(=O)c1ccccc1-2	/	/	/	.	.	/
Oc1ccc(N2CCN(c3nnnn3-c3ccccc3)CC2)cc1	.	?	.	?	-63	.
Cc1ccc(OCCn2cc(C#N)c3ccccc32)cc1	8.28µM	?	?	.	.	?
CC(C)c1nnc(NC(=O)CS(=O)(=O)Cc2ccccc2)s1	.	.	.	.	.	.
Cc1ccc(NC(=O)CSc2ncc3c(n2)-c2ccccc2N(Cc2cccc(F)c2)S3(=O)=O)cc1F	/	/	/	.	.	/
O=C(N/N=C/c1ccc([N+](=O)[O-])o1)C(=O)Nc1ccc(C(=O)O)cc1	2.3µM	2.3µM	/	/	.	.
S=c1[nH]nc(COc2ccccc2)n1/N=C/c1cccnc1	.	.	.	?	.	.
CN(Cc1ccc2c(c1)OCCO2)C(=O)CN1C(=O)NC2(CCCCC2)C1=O	.	.	/	/	.	.
Cc1cc(-c2sccc2Br)nc(-n2cccc2)n1	.	.	.	.	.	12.6µM
CC(=O)c1cccc(NC(=O)CSc2nnc(-c3ccncc3)o2)c1	.	.	/	/	.	.
CC(C)CCNC(=O)C(c1ccc(O)cc1)N(Cc1cccs1)C(=O)C1COc2ccccc2O1 (stereo not drawn)	?	.	?	16.4µM	-93.6	12.6µM
CCc1nc2c(OCc3ccc(F)cc3)cccn2c1N(C)C(=O)COc1ccccc1	/	/	/	/	.	/
Cc1c(C)n(C)c2ccc(C(=O)NCCc3ccco3)cc12	?	.	/	/	.	?
COc1ccccc1NC(=O)Nc1ccc(Cc2ccncc2)cc1	.	.	.	?	.	.
COc1ccc(/C=c2\s/c(=C\C(=O)C(C)(C)C)[nH]c2=O)cc1O	?	4.15µM	.	/	.	?
SMILES	Pf growth 48h	Pf growth 96h	Marburg entry inh	LASV entry inh	HCMV antiviral	HCV inhibitor
COc1ccccc1/C=C/CN1CCC(Oc2ccc(C(=O)N3CCCCC3)cc2)CC1	7.38µM	.	?	.	.	?
COc1ccccc1N(CC(=O)Nc1cc(C)on1)S(=O)(=O)c1cccc(C(F)(F)F)c1	13µM	?	/	/	-64	.
COc1ccc(C(=O)/C=C/c2cn(CN3CCN(C)CC3)c3ccccc23)cc1	/	?	?	.	/	8.91µM
CCOC(=O)c1ccc(NC(=O)CNC(=O)c2ccccc2)cc1	.	?	.	?	.	.
Cn1c(=O)cc(SCC(=O)N2CCN(c3ccccc3F)CC2)c2cc(Cl)ccc21	/	/	.	.	.	/
CC(=O)NC(CC(=O)N1CCCC1)c1ccccc1 (stereo not drawn)	/	/	/	/	.	.
CCc1ccc(NC(=O)CSc2nccn2-c2ccc(F)cc2)cc1	/	/	/	.	-65.7	/
Cc1ccccc1SCC(=O)Nc1cc(S(=O)(=O)N2CCOCC2)ccc1N1CCOCC1	8.28µM	?	.	.	.	.
CC1COC(=C2C(=O)OCC2C)C1 (stereo not drawn)	/	/	/	/	.	/
Cc1ccc(N(C(=O)Cc2cccs2)C(C(=O)NC2CCCCC2)c2ccccn2)cc1C (stereo not drawn)	.	4.1µM	.	?	.	.
Cc1cc(C)cc(NC(=O)C(=O)NCC(c2cccnc2)N2CCOCC2)c1 (stereo not drawn)	/	/	/	.	.	/
Cc1ccc(NC(=O)/C(C#N)=C/c2cc(C)n(-c3ccc(Br)cc3)c2C)cc1C	/	/	/	.	-108	/
O=C(CN1CCC(n2nnc3cc(F)ccc32)CC1)N1CCc2ccccc2C1	8.3µM	.	?	.	.	?
Cc1cc2nc(NC(=O)C3(C)CCCN(C(C)C)C3)[nH]c2cc1C (stereo not drawn)	/	/	/	/	.	/
Cc1cc(NC(=O)c2cc(-c3ccccc3C)nc3ccccc23)no1	?	?	.	.	-74.4	.
Cc1c(Cl)c([N+](=O)[O-])nn1CCCC(=O)Nc1cccc(Cl)c1Cl	.	?	.	.	.	.
CC(=O)Nc1ccc(OCC(=O)NCCc2ccc(Cl)cc2)cc1	.	13µM	.	.	.	.
Brc1ccccc1/C=N/Nc1ccc2ccccc2n1	.	?	11.2µM	?	.	?
CCC(C)N(CCNC(=O)c1ccc2c(c1)NC(=O)c1ccccc1S2)C1CCCCC1 (stereo not drawn)	1.9µM	?	?	3.2µM	.	22µM
CCOC(=O)c1cc2c(=O)n3ccccc3nc2n(Cc2ccco2)c1=NC(=O)c1ccc(OC)cc1	9.28µM	.	?	.	?	.
CCCCN1CC(=O)N2[C@H]3c4ccccc4OC[C@@H]3[C@H](C(=O)OCC)[C@]2(C)C1=O	/	/	/	/	.	.
O=c1[nH][nH]c2c1[C@H](CCc1cccc(Cl)c1)O[C@H](CCc1ccccc1)C2	/	/	/	/	.	/
COC(=O)C1=C(C)N(Cc2cccc(C(F)(F)F)c2)C(=NCc2cc(OC)c(OC)c(OC)c2)NC1CCc1ccccc1 (stereo not drawn)	/	/	/	/	.	/
COc1cccc(-c2csc(N3CCN(C(=S)Nc4ccccc4)CC3)n2)c1	?	?	.	.	.	.
COc1cc(SC)ccc1C(=O)N1CCN(Cc2ccccc2)CC1	.	.	.	?	.	25.1µM
CCN1CCN(c2cc(C)c3cc(NC(=S)N4CC(C)CC(C)C4)ccc3n2)CC1 (stereo not drawn)	?	?	?	.	?	?
Cn1cc(C(=O)N/N=C/C(Br)=C/c2ccccc2)ccc1=O	?	?	.	.	.	.
